# Measurements taken from PubChem BioAssay AID1347417 (National Center for Advancing Translational Sciences (NCATS), 2020).
# Out of some 120,000 compounds screened, about 5,300 (4.4%) were called active. Roughly 22% stayed inconclusive and do not appear here. Many of the other results were omitted from the sample, so actives are more common in it than they were. Values without a mark were called inactive. Calls come from the whole dose curve; as a rule, active = well fitted inhibition curve with a large enough effect; inconclusive = small, poorly fitted or top-dose-only effect; inactive = no such curve, though single readings can be large or run the other way.
# Test: qHTS Primary assay for Inhibitors of Plasmodium falciparum Dd2 growth in vitro; note: nearly all actives have a fitted effect of over 65% in size;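 for activity, negative = inhibition: plate controls were DMSO vehicle for no effect and reference drug for full effect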
# Conditions: P. falciparum Dd2 growth, SYBR Green, 72 h; series mostly up to 28.9 µM; activity, negative = inhibition: at the top concentration
# In short: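 Infected erythrocytes (Dd2, 0.3% parasitemia, 2.5% hematocrit final) are added to compound in RPMI-1640/Albumax II medium, grown 72 h at 37C in low oxygen, then lysed with saponin/Triton-X containing SYBR Green and read by fluorescence.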
# Potency is the fitted concentration of half-maximal effect.
Structure (SMILES),"activity, negative = inhibition",Potency,outcome
CC(C)(Oc1nn(CCOc2ccccc2)c2ccccc12)C(=O)NCCCn1ccnc1,–,–,inactive
CCc1cc(=O)n(CC(=O)Nc2ccccc2F)c(-c2cccc(F)c2)n1,-32.6%,–,–
CC(C)CCN1CCC(N2CCN(C(=O)C3CCC3)CC2)C1=O (centres undefined),-6.67%,–,–
Cc1ccc(C)c(N2CCN(CCCNC(=O)Nc3ccc(Cl)cc3)CC2)c1,–,10 µM (active),–
COc1ccc(-c2noc(CC3CCN(C(=O)Cc4ccc(OC)c(OC)c4)CC3)n2)cc1,–,11.2 µM (active),–
COc1ccc(-c2ccccc2CN)cc1,–,7.94 µM (active),–
COc1ccc(Cn2cc(C(=O)c3ccc(C)cc3)c(=O)c3cc(OC)c(OC)cc32)cc1,–,12.6 µM (active),–
CC(C)CCN1CCC2(C1)C(=NC1CCCCC1)NC(=O)N2c1cc(F)cc(F)c1 (centres undefined),–,8.91 µM (active),–
CCCNC(=O)c1ccc2c(c1)ncn2-c1ccc(C)cc1C,–,11.2 µM (active),–
COc1ccc(-c2cc(N3CCCN(C(=O)c4ccc(OC)cc4C)CC3)n[nH]2)cc1,-0.81%,–,–
O=C(NC1CC(=O)N(Cc2ccccc2C(F)(F)F)C1)c1ccc[n+]([O-])c1 (centres undefined),7.21%,–,–
O=C(NCc1cc(F)cc(F)c1)c1noc(-c2ccc3c(c2)OCO3)n1,-24.1%,–,–
CCCNC(=O)N1CC(Oc2ccc(-c3nc(C)no3)cc2)C1,40.8% [at 5.79 µM],–,–
CC[C@@]1(C(=O)O)C[C@H](C(=O)NCCCO)[C@H](c2ccc(OC)cc2)N1C,–,–,inactive
CCc1cc(=O)n(CC(=O)Nc2cccc(C(C)=O)c2)c(-c2ccccc2)n1,–,–,inactive
Cn1nnnc1SCCCNCc1cccc(OCc2ccc(Cl)cc2)c1,–,12.6 µM (active),–
O=C(NCc1cccnc1)c1nc(-c2ccc(Cl)nc2)c2cnccn12,0.438%,–,–
Cc1ccc(C2CCN(C(=O)c3cnn(-c4ccccc4Cl)c3C3CCN(C(=O)OC(C)(C)C)CC3)C2)cc1 (centres undefined),–,3.98 µM (active),–
Cc1ccc2c(C)c(C(=O)N3CCCn4cncc4C3)oc2c1,-21.1%,–,–
Fc1ccc(CNC2(Cc3cc(-c4ccc(F)cc4)on3)COC2)cc1,19.8% [at 44.1 µM],–,–
Cc1cc(N2CCN(c3cccc(C(F)(F)F)c3)CC2)n2nc(-c3ccccc3)nc2n1,20%,–,–
COc1ncccc1Nc1ncc(-c2ccccc2)c2c1OCC2,-0.012% [at 44.1 µM],–,–
COc1cc(C)ccc1OCCSc1nc2ccc(NC(=O)c3ccc(C)cc3)cc2s1,-22.7%,–,–
O=C(c1ccc(C(F)(F)F)cc1)N1CCc2nc(C3CC3)nc(-c3ccc(Cl)cc3)c2C1,-11.2%,–,–
O=C(CCCN1C(=O)C(c2ccccc2)Oc2cccnc21)NCCc1noc(-c2ccncc2)n1 (centres undefined),–,–,inactive

Structure (SMILES),"activity, negative = inhibition",Potency,outcome
CCOC(=O)c1ccc(NC(=O)Cn2nc3c(cc2=O)CN(C(C)=O)CC3)cc1,–,–,inactive
O=C(NCc1ccccc1)N1CCN2C(=O)NC[C@H]2C1,–,–,inactive; activator; fitted 1.122 uM [at 44.1 µM]
COc1ccc(-c2ccnc3nc(CC(C)C)nn23)c(F)c1,-29.2%,–,–
COc1ccc(-c2nc(C3CC3)nc3c2CCN(C(=O)c2ccc(C(F)(F)F)cc2)CC3)cc1,–,5.01 µM (active),–
O=C1c2cc(N3CCOCC3)nc(-c3cccnc3)c2CN1C1COC1,2.02% [at 44.1 µM],–,–
COc1ccc(NC(=O)c2ccc3c(c2)N(S(C)(=O)=O)CC3)cc1OC,-0.286%,–,–
O=C(N[C@@H]1CCC[C@@H]1C(=O)N1CCN(c2ccccc2F)CC1)c1ccncc1,-23.6%,–,–
COc1ccccc1N1CCN(S(=O)(=O)CCNC(=O)COc2ccc(F)cc2)CC1,–,–,inactive
CN1C(=O)CS(=O)C12CCN(S(=O)(=O)c1ccc(F)cc1)CC2 (centres undefined),1.13%,–,–
O=c1c2ccccc2n(Cc2cccc(Cl)c2)c(=O)n1Cc1ccccc1,–,–,inactive
Cn1cncc1-c1nnc([C@H]2CCN(CC3CC3)C2)o1,–,–,inactive
Cc1ccc(C)c(C(=O)NC2CCN(c3cnn(CC4CC4)c(=O)c3)CC2)c1,–,–,inactive
O=C(O)c1ccc(CSc2nc3cccnc3n2Cc2cccc(F)c2)cc1,-8.45%,–,–
CCc1cccc(-n2nnnc2N2CCN(C(=O)Nc3ccc(C)c(OC)c3)CC2)c1,-18.1%,–,–
CCc1noc([C@@H]2CC(F)(F)CN2C(=O)c2cocn2)n1,20.3%,–,–
O=C(NCC1CC1)C1CCCN(C2CCN(Cc3ccncc3)CC2)C1 (centres undefined),-7.77%,–,–
CCOc1cc(=O)n2c(c1C(=O)Nc1cc(Cl)ccc1F)CCCC2,23.8%,–,–
Cc1nc(N2CCC(NCCNc3ccncc3C)CC2)c2ccsc2n1,–,10 µM (active),–
COc1ccc(-n2c(=O)c3ccccc3n(Cc3ccccc3Cl)c2=O)cc1,10.2%,–,–
O=C(NC1CCCCCC1)c1ccc2c(c1)CC(=O)N2Cc1cccc(F)c1,-19.4%,–,–
c1ncc(CN2CCn3c(nnc3C3CCCNC3)C2)s1 (centres undefined),–,–,inactive
O=C1NCCOCCCN(C(=O)NCCc2ccccc2)[C@H]2CCC[C@@H]12,17.8%,–,–
CCn1ncc(N2CCC(NC(=O)c3ccccc3OC)CC2)cc1=O,–,–,inactive
COc1ccc([C@@H]2CN(C(=O)c3c(C)noc3C)[C@@H]3C4CCN(CC4)[C@@H]32)cc1,-8.25%,–,–
